{"source": "PubChem BioAssay AID651813", "about": "(National Center for Advancing Translational Sciences (NCATS), 2012)", "note": "The campaign covered roughly 2,100 compounds. About 1,100 (52%) were called active. Another 27% or so got no clear call; they are omitted. So high a share suggests a set chosen from earlier hits. Some of the results follow. A number with no mark means an inactive call. Calls come from the whole dose curve; as a rule, active = well fitted inhibition curve with a large enough effect; inconclusive = small, poorly fitted or top-dose-only effect; inactive = no such curve, though single readings can be large or run the other way. Potency is the fitted concentration of half-maximal effect."}
{"molecular_target": "DNA dC->dU-editing enzyme APOBEC-3G (Homo sapiens) (UniProt Q9HC16)", "sequence (Q9HC16 whole entry, looked up)": "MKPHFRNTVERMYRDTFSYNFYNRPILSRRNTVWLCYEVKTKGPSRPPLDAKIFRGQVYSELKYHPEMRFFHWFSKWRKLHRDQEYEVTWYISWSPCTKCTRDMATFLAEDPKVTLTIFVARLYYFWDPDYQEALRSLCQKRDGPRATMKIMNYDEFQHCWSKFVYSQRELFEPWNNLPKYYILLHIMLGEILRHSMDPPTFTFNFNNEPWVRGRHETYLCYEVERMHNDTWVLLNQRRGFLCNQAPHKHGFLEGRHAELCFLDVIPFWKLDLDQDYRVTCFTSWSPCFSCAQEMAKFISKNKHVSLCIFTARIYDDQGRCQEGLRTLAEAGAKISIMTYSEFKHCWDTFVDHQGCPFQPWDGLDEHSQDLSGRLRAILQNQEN", "assay": "qHTS for inhibitors of Vif-A3G interactions: Cherry picks counterscreen;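 note: hits raise yellow fluorescence by blocking Vif-driven A3G-eYFP degradation; nearly all actives have a fitted effect of over 70% in size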;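 for max response: max response given as percent of control signal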", "details": "HeLa A3G-eYFP + Vif (tagged APOBEC3G with the HIV-1 protein that degrades it), eYFP fluorescence, 24 h", "in_short": "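Readout is eYFP fluorescence (488 nm excitation, 500-530 nm emission) measured on Acumen Explorer after 24 h compound exposure, several concentrations, at 37 deg C. Cells: HeLa stably co-expressing Vif and C-terminally eYFP-tagged A3G; MG132 positive control.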", "units": {"max response": "%"}}
{"smiles": "CC1(C(=O)NCc2ccc(F)c(F)c2)Cc2c(-c3cccc(C(N)=O)c3)ccnc2O1", "note": "(centres undefined)", "Potency": "17.7 µM (active)"}
{"smiles": "N#CC1=C(N)Oc2cc(N)ccc2C1c1cccc(Br)c1", "note": "(centres undefined)", "Potency": "0.627 µM (active)"}
{"smiles": "CCS(=O)(=O)c1nn2c(N)c(/C=C3/C=CC(=O)C(OC)=C3)c(=O)nc2s1", "max response": 52.9}
{"smiles": "Cc1ccc(-c2cc(-c3ccco3)c3c(N)c(C(=O)NN)oc3n2)cc1", "Potency": "23.1 µM (active)"}
{"smiles": "CCS(=O)(=O)N1CCc2cc(C(=O)N3CCN(c4cccc(C(F)(F)F)c4)CC3)ccc21", "max response": -3.11}
{"smiles": "CCOCCCNC(=O)/C(C#N)=C/c1ccc([N+](=O)[O-])o1", "Potency": "23.1 µM (active)"}
{"smiles": "CCN(CC(=O)NCc1ccc(F)cc1)C(=O)/C=C/c1ccc(OC)c(S(=O)(=O)NC(C)C)c1", "Potency": "3.53 µM (active)"}
{"smiles": "CCCCn1c(NC(=O)c2ccco2)c(S(=O)(=O)c2ccc(C)cc2)c2nc3ccccc3nc21", "Potency": "20.6 µM (active)"}
{"smiles": "COc1ccc2nc(NC(=S)NC(=O)c3ccco3)sc2c1", "max response": -0.487}
{"smiles": "COC(=O)c1cccc(NS(=O)(=O)c2ccc(OC)cc2)c1C", "Potency": "7.04 µM (active)"}
{"smiles": "CCN1C/C(=C/c2cccc([N+](=O)[O-])c2)C(=O)/C(=C/c2cccc([N+](=O)[O-])c2)C1", "Potency": "5.59 µM (active)"}
{"smiles": "Cc1cc(C)cc(NC(=O)/C=C/c2ccc([N+](=O)[O-])s2)c1", "Potency": "13 µM (active)"}
{"smiles": "CN(C)c1ccc(/C=C/c2ccnc3ccccc23)cc1O", "Potency": "20.6 µM (active)"}
{"smiles": "Cc1cccc(C(=O)Nc2nnc(C3=COCCO3)o2)c1", "max response": -1.82}
{"smiles": "Cc1ccc2ccc3c(c2n1)NS(=O)(=O)c1ccc(C(F)(F)F)cc1-3", "Potency": "11.6 µM (active)"}
{"smiles": "Cc1ccc2oc(/N=C(\\N)NC(=O)C(C)(C)C)nc2c1", "max response": -19}
{"smiles": "CCS(=O)(=O)N1N=C(c2cccc(NS(C)(=O)=O)c2)CC1c1ccc(C)cc1", "note": "(centres undefined)", "Potency": "23.1 µM (active)"}
{"smiles": "CC(=O)Nc1sc2c(c1-c1nc3ccccc3s1)CCN(C(C)C)C2", "Potency": "18.4 µM (active)"}
{"smiles": "CC(=O)C1=C(C)NC(SCC(=O)c2ccc(Cl)cc2)=C(C#N)C1c1ccco1", "note": "(centres undefined)", "Potency": "16.4 µM (active)"}
{"smiles": "C=CCN1C(=O)/C(=C\\C=C2\\N(C)c3ccccc3C2(C)C)SC1=S", "Potency": "0.291 µM (active)"}
{"smiles": "COCCN(CCOC)Cc1c(O)ccc2c1O/C(=C\\c1ccc(C)o1)C2=O", "max response": -11.8}
{"smiles": "CC(=O)c1cccc(-c2ccnc3c2CC(C(=O)Nc2ccc(Cl)cc2)O3)c1", "note": "(centres undefined)", "Potency": "12.5 µM (active)"}
{"smiles": "N#CC1=C(N)Oc2cc(N)ccc2C1c1ccccc1F", "note": "(centres undefined)", "Potency": "9.94 µM (active)"}
{"smiles": "COCCN1C(=O)/C(=C/c2ccc(N3CCCC3)cc2)SC1=S", "Potency": "7.31 µM (active)"}
{"smiles": "CCOC(=O)N1CCN(C(=O)c2ccccc2-c2ccccc2)CC1", "Potency": "5.59 µM (active)"}
{"smiles": "COc1cccc(C2=CC(c3cccs3)n3nnnc3N2)c1", "note": "(centres undefined)", "Potency": "2.8 µM (active)"}
{"smiles": "COc1ccc(NC(=O)C2Cc3c(-c4cccc(C(C)=O)c4)ccnc3O2)cn1", "note": "(centres undefined)", "Potency": "1.4 µM (active)"}
{"smiles": "CCCNc1c(F)c(F)c2c(C)c3ccccc3nc2c1F", "Potency": "12.5 µM (active)"}
{"smiles": "CO/N=C\\CC(=O)Nc1ccc(Cl)c(Cl)c1", "Potency": "9.94 µM (active)"}
{"smiles": "CCN(CC)c1ccc2cc(-c3nc4ccccc4n3C)c(=O)oc2c1", "Potency": "1.3 µM (active)"}
{"smiles": "COc1ccc(/C=N/NC(=O)c2cccnc2)cc1CSc1ccccn1", "Potency": "5.59 µM (active)"}
{"smiles": "C/C(CCC(C)C)=N\\NC(=S)NCc1ccccc1", "max response": -18.4}
{"smiles": "CCC(=O)Nc1nonc1-c1nc2ccccc2n1Cc1ccccc1", "Potency": "14 µM (active)"}
{"smiles": "N#Cc1c(-c2ccc(F)cc2)c(-c2ccc(F)cc2)nn(CCO)c1=O", "Potency": "7.04 µM (active)"}
{"smiles": "Cn1cc(/C=C/c2ccc3ccccc3n2)c2ccccc21", "Potency": "13 µM (active)"}
{"smiles": "Cc1ccc(N2C(=O)CS/C2=C(\\C(Cl)=C(Cl)Cl)[N+](=O)[O-])cc1", "max response": 1.1}
{"smiles": "CC(=O)c1ccc(-c2ccc(C(=O)Nc3nc(-c4ccccn4)cs3)o2)cc1", "Potency": "12.5 µM (active)"}
{"smiles": "COc1ccc2nc(Nc3nc(CSc4ccc(C)cc4)cc(=O)[nH]3)nc(C)c2c1", "max response": -26.4}
{"smiles": "COc1ccc(-c2n[nH]c(C)c2-c2ccc(OC)c(OC)c2)c(O)c1", "Potency": "17.7 µM (active)"}
{"smiles": "O=C1CC(c2cc(Br)ccc2F)c2cc3c(cc2N1)CCC3", "note": "(centres undefined)", "Potency": "1.4 µM (active)"}
{"smiles": "CCOC(=O)CSC1=C(C#N)C(c2ccc(C)s2)CC(=O)N1", "note": "(centres undefined)", "Potency": "1.77 µM (active)"}
{"smiles": "COc1ccccc1-c1c(C#N)c(N)nc2c1CCc1ccccc1-2", "Potency": "6.27 µM (active)"}
{"smiles": "CCCCCCn1c(=O)[nH]c2nc3cc(N)ccc3nc2c1=O", "max response": 36.1}
{"smiles": "Nc1nonc1-c1nc2ccccc2n1Cc1ccc(F)cc1", "Potency": "12.5 µM (active)"}
{"smiles": "C(=Cc1c[nH]c2ccccc12)c1nccc2ccccc12", "Potency": "20.6 µM (active)"}
{"smiles": "Cc1ccc(-c2ccc(/C=N/NC(N)=S)o2)cc1", "max response": -14.5}
{"smiles": "COc1ccc(C(=O)NC(=S)NCc2cccnc2)cc1Cl", "max response": -0.724}
{"smiles": "CCCN1C(=O)/C(=C/C=C2\\N(CC)c3ccccc3C2(C)C)SC1=S", "Potency": "1.58 µM (active)"}
{"smiles": "COc1ccc(NC2=CC(=O)CC(c3ccccc3)C2)c(OC)c1", "note": "(centres undefined)", "Potency": "11.2 µM (active)"}
{"smiles": "COc1cc(C(=O)N/N=C/C2CC=CCC2)cc(OC)c1OC", "note": "(centres undefined)", "max response": -11.5}
{"smiles": "CCOc1ccc(-c2cc(C(=O)NCCc3ccc(OC)c(OC)c3)c3c(-c4ccc(F)cc4)[nH]nc3n2)cc1", "max response": -21}
{"smiles": "Cc1ccc(C)c(C2NC(=O)c3ccccc3N2)c1", "note": "(centres undefined)", "Potency": "7.9 µM (active)"}
{"smiles": "N#CC(=Cc1ccccn1)c1nc(-c2ccc(Cl)cc2)cs1", "Potency": "6.27 µM (active)"}
{"smiles": "Cc1[nH]c2ccccc2c1/C=N/Nc1ccc([N+](=O)[O-])cc1", "Potency": "8.2 µM (active)"}
{"smiles": "CC1(C(=O)NCc2ccco2)Cc2c(-c3cccc(C(N)=O)c3)ccnc2O1", "note": "(centres undefined)", "Potency": "7.04 µM (active)"}
{"smiles": "O=C1NC(c2cccc(Cl)c2)Nc2ccccc21", "note": "(centres undefined)", "Potency": "12.5 µM (active)"}
{"smiles": "O=C(c1[nH]c(C(F)(F)F)nc1-c1ccccc1)N1CCN(c2cccc(C(F)(F)F)n2)CC1", "Potency": "6.27 µM (active)"}
{"smiles": "Cc1ccc2c(c1C)NC(=O)CC(c1ccccc1O)=N2", "max response": -6.13}
{"smiles": "COc1cc(/C=C2/SC(=S)N(CC3CCCO3)C2=O)ccc1O", "note": "(centres undefined)", "Potency": "16.4 µM (active)"}
{"smiles": "Cc1c(C(=O)OC2CCCCC2)[nH]c2c1C(=O)CC(c1ccccc1Cl)C2", "note": "(centres undefined)", "Potency": "9.2 µM (active)"}
{"smiles": "CC(=O)c1c(C)[nH]c(C(=O)Nc2ccc(Cl)cc2F)c1C", "max response": -22.8}
{"smiles": "Cn1c(=O)c2cc(NC(=O)Cc3cccc4ccccc34)ccc2n1-c1ccccc1", "Potency": "11.2 µM (active)"}
{"smiles": "CC12CC3CC(C)(C1)CC(C(=O)NC(=S)N1CCOCC1)(C3)C2", "max response": -26.4}
{"smiles": "C[C@H]1CN([C@@H](C)CO)C(=O)Cc2cc(NC(=O)CCC(F)(F)F)ccc2O[C@H]1CN(C)S(=O)(=O)c1ccc(F)cc1", "Potency": "7.9 µM (active)"}
{"smiles": "COc1ccccc1NS(=O)(=O)c1cc([N+](=O)[O-])ccc1N/N=C/c1c(C)[nH]c2ccccc12", "Potency": "2.8 µM (active)"}
{"smiles": "Cc1ccc(S(=O)(=O)N2CCN(C(=O)CSC(=S)N3CCCC3)CC2)c(C)c1", "max response": -17.2}
{"smiles": "COc1ccc(OC)c(Nc2ncnc3c2cnn3-c2cccc(Cl)c2)c1", "Potency": "7.31 µM (active)"}
{"smiles": "COc1ccc(NC(=O)c2sc3nc(-c4ccc(OC)cc4)cc(C(F)(F)F)c3c2N)cc1", "Potency": "1.3 µM (active)"}
{"smiles": "Cc1ccc(-c2cn3nc(-c4ccccc4)c(-c4ccccc4)nc3n2)cc1", "Potency": "16.4 µM (active)"}
{"smiles": "COc1ccc(NS(=O)(=O)c2cc([N+](=O)[O-])ccc2N/N=C/c2c(C)[nH]c3ccccc23)cc1", "Potency": "18.4 µM (active)"}
{"smiles": "Cc1c2ccccc2nc2c(F)c(NC(C)C)c(F)c(F)c12", "Potency": "8.2 µM (active)"}
{"smiles": "COc1cc(C2c3cc4c(cc3OC(C)(N3CCCC3)C2C)OCO4)cc(OC)c1OC", "note": "(centres undefined)", "Potency": "0.994 µM (active)"}
{"smiles": "NC(=S)N/N=C/c1ccccc1OC(=O)/C=C/c1ccccc1", "max response": 5.74}
{"smiles": "Cc1cc(NC(=O)/C(C#N)=C/c2ccc(-c3ccc(SC(F)F)cc3)o2)n(-c2ccccc2)n1", "Potency": "4.61 µM (active)"}
{"smiles": "C=CCNc1nc(-c2ccccc2)c(C(=O)OCC)cc1C#N", "Potency": "7.04 µM (active)"}
{"smiles": "O=C1/C(=C/c2ccc(N3CCCC3)cc2)NC(=S)N1C1CC1", "Potency": "7.31 µM (active)"}
{"smiles": "CCCCN(CCC(=O)O)c1ccc(/C=C/c2ccnc3ccccc23)cc1", "Potency": "18.4 µM (active)"}
{"smiles": "COC(=O)c1ccccc1NC(=O)C1CC(=O)N(c2ccc(OC)cc2)C1", "note": "(centres undefined)", "max response": -25.1}
{"smiles": "Cc1nc2ccc(NC(=O)c3cc(S(=O)(=O)N(C)c4ccccc4)ccc3Cl)cc2s1", "Potency": "16.4 µM (active)"}
{"smiles": "CNCC(O)Cn1c2c(c3ccccc31)CCCC2", "note": "(centres undefined)", "max response": 20.6}
{"smiles": "CCC(=O)Nc1ccccc1-c1nc2ccccc2n(C(C)C(=O)Nc2ccc(OC)cc2)c1=O", "note": "(centres undefined)", "Potency": "8.2 µM (active)"}
{"smiles": "CC(C)NC(=S)N/N=C1\\CCCCc2ccccc21", "max response": -0.219}
{"smiles": "Cc1cc(C(=O)N/N=C/c2ccc3c(c2)OCO3)c2ccccc2n1", "Potency": "7.9 µM (active)"}
{"smiles": "CCOc1ccccc1N1CC(c2nc3ccccc3n2Cc2c(C)cc(C)cc2C)CC1=O", "note": "(centres undefined)", "max response": -2.71}
{"smiles": "CCc1ccc2nc(N(CCCN(C)C)C(=O)c3ccc(S(=O)(=O)N(C)C4CCCCC4)cc3)sc2c1", "max response": 5.65}
{"smiles": "O=C(NC(=S)N1CCc2ccccc21)c1ccco1", "max response": 4.59}
{"smiles": "COc1cccc(C(=O)Nc2sc3c(c2C#N)CCN(C(C)=O)C3)c1", "Potency": "3.96 µM (active)"}
{"smiles": "N#Cc1c(-c2ccccc2F)cc(C2CC2)nc1SCC(=O)c1cccs1", "Potency": "14 µM (active)"}
{"smiles": "COc1ccccc1NC(=O)Cc1ccc(-c2ccccc2)cc1", "max response": -14.2}
{"smiles": "Cc1[nH]c2ccccc2c1/C=C/c1cc[n+](C)cc1", "Potency": "0.994 µM (active)"}
{"smiles": "COc1ccc2nc(SCC(=O)N3CC(=O)Nc4ccccc43)c(C#N)cc2c1", "Potency": "18.4 µM (active)"}
{"smiles": "O=C(CN1C(=O)CSc2ncccc21)Nc1cccc(Cl)c1", "Potency": "23.1 µM (active)"}
{"smiles": "N#CC1=C(N)Oc2ccc3ccccc3c2C1c1cccnc1", "note": "(centres undefined)", "Potency": "6.27 µM (active)"}
{"smiles": "CCc1cccc2c(C(O)c3c[nH]c4ccccc34)c[nH]c12", "note": "(centres undefined)", "Potency": "20.6 µM (active)"}
